D2 ag-1: activates the human D2 dopamine receptor | P14416 | HEK293 T-REx D2 cells, calcium flux agonist mode | activation, % at 2 µM | 340,000 compounds, 0.53% hits | AID 485358;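 active = activation over 3 SD above normal in the single-dose calcium agonist read, cut at about 30% in these data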; also: 0% is about no effect
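Tetracycline-induced HEK293 Trex cells with D2 receptor force-coupled to calcium signaling, plated overnight at 30 C and loaded with no-wash calcium dye. Calcium flux read kinetically for 180 s after compound addition; responses flag agonists.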
D2 PAM-1: human D2 receptor positive allosteric modulation. P14416. DiscoveRx D2 beta-arrestin cells, luminescence, 90 min; 100% = 57 uM dopamine signal. potentiation, % (test concentration not listed). 360,000 compounds, 0.23% hits. AID 624464; in the data active = potentiation above about 50%; inconclusive = mostly about 30% to 49%
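D2 cells co-treated with compound plus 50 nM dopamine (EC20) for 90 min at 37 deg C to detect potentiation. Beta-arrestin recruitment was read as enzyme-fragment luminescence after 1 h at ambient temperature. Full response was set by 57 uM dopamine.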
D2 PAM-2: positively modulates the human D2 dopamine receptor allosterically; potentiation, % at 10 µM; P14416; HEK293 T-REx D2, calcium flux, EC20 dopamine potentiation; AID 485347; 340,000 compounds, 0.34% hits;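 active = potentiation over 3 SD above the plate norm, cut at about 30% in these data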; also: 0% is about no effect
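Calcium flux readout, no-wash dye, 1 read/s. Inducible HEK293 Trex D2 line, overnight 30 C. Compound alone 180 s (agonist flags), then EC20 dopamine, another 180 s to score potentiation.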
D2 antag: D2 dopamine receptor (human) antagonism. P14416. HEK293 TREx D2 cells, calcium flux, dopamine EC80. inhibition, % at 10 µM. 340,000 compounds, 2% hits. AID 485344; in the data active = inhibition above about 30%; inactive = below that, where a call was filed; also: 0% is about no effect
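HEK293 T-REx D2 cells, tet-induced, calcium dye no-wash. Cpd pintool add, 180 s kinetic, then EC80 DA, 180 s kinetic. Ca flux read.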
D2 ag-2: activates the human D2 dopamine receptor; DiscoveRx PathHunter D2 beta-arrestin, luminescence, 90 min; 100% = 57 uM dopamine signal; 360,000 compounds, 0.084% hits; AID 624465; activation, % (no concentration beside the values); in the data active = activation above about 40%; inconclusive = between about 15% and that limit
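DiscoveRx PathHunter D2 beta-arrestin cells (2,100/well) attached overnight, then compound-stimulated 90 min at 37 C in HBSS/10 mM HEPES/0.1% Tween-20 buffer; beta-galactosidase complementation read by luminescence after 1 h at ambient temperature. Dopamine 57 uM final (EC100) as control.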
D3 arrestin ag: confirmation of human D3 dopamine receptor agonists, beta-arrestin; Potency, µM (series often up to 76.9 µM), without a hit: at the top dose activation, usual class: activators; DiscoveRx D3 beta-arrestin cells, luminescence, 90 min; 2,300 compounds, 4% hits; shares compounds with D2 ag-1;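 also: potency is read from the fitted curve at half-maximal effect; 100% = dopamine control response; nearly all actives have a fitted effect of over 70% in size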
Target sequence (P35462 whole entry, looked up): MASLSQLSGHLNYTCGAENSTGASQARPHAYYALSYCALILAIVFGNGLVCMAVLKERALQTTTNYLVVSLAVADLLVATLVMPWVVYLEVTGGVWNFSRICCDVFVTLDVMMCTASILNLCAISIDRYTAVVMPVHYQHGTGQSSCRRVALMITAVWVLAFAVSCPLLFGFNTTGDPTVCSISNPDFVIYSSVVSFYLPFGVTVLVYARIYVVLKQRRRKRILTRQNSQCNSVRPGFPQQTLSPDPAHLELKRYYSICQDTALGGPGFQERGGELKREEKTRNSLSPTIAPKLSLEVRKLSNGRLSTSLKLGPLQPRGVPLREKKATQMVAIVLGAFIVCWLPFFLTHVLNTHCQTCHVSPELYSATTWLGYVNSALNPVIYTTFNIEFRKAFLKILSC
D2 ag-3: activates human D2 dopamine receptor in D3 counterscreen; shares compounds with D2 ag-1; DiscoveRx PathHunter D2 beta-arrestin, luminescence, 90 min; response scale: percent relative to full dopamine signal; Potency, µM (doses to about 76.9 µM), inactives show at the highest dose activation, most hits filed as activators; 2,300 compounds, 5.9% hits; also: potency is read from the fitted curve at half-maximal effect; % of control where 0% means no effect; nearly all actives have a fitted effect of over 70% in size
* hit, by the source's call; ? = inconclusive; . = not tested or not shown. Compounds with a hit are over-represented: about 2.4% of the library has one in this group of screens. Unless noted, calls follow the shape of the dose curve; as a rule, active = well fitted activation curve with a large enough effect; inconclusive = small, poorly fitted or top-dose-only effect; inactive = flat fitted curve, though single readings scatter.

SMILES	D2 ag-1	D2 PAM-1	D2 PAM-2	D2 antag	D2 ag-2	D3 arrestin ag	D2 ag-3
CCCC(=O)Nc1cccc(-c2cn3c(C)csc3n2)c1	0	.	-6	.	.	.	.
Cc1ccc(S(=O)(=O)N2CCOCC2)cc1NC(=O)CNCc1ccccn1	52*	-4	-12	33*	?	7.9µM*	?
Cc1cccc2nc(Cn3c(=O)n(-c4ccccc4)c(=O)c4c5c(sc43)CCC5)cc(=O)n12	0	.	5	.	.	.	.
O=C(Nc1cc(-c2nc3ccccc3o2)ccc1Cl)c1ccc(Br)o1	-1	.	2	.	.	.	.
CN(C)CC/C=C1/c2ccccc2CS(=O)(=O)c2ccccc21	.	-3	.	.	3	.	.
COc1ccccc1CNC(=O)c1ccc(CSc2nc3ccncc3n2Cc2ccccc2C)cc1	1	.	-9	.	.	.	.
Cc1ccc(S(=O)(=O)CCN2CCN(c3ccccn3)CC2)cc1	6	-12	-6	-1	1	.	.
Cc1ccc(-c2c(C(=O)N3CCN(c4cc(Cl)ccc4C)CC3)oc(=O)c3ccccc23)cc1	0	.	-4	.	.	.	.
CCc1nc2ccc(C(=O)NCC3CCCCC3)cn2c1N(C)Cc1nccs1	.	-2	.	.	-5	.	.
CC(C)C[C@H]1CN([C@@H](Cc2ccccc2)CN2CCC[C@@H]2CN2C(=O)C(=O)NC[C@@H]2Cc2ccccc2)C(=O)C(=O)N1CCc1ccccc1	.	-3	.	.	1	.	.
CCN(CC)S(=O)(=O)c1ccc2c(c1)N(CC(=O)N1CCN(c3cccc(C(F)(F)F)c3)CC1)C(=O)CO2	1	.	-15	.	.	.	.
CCCCNC(=O)C(CC)(ONc1ccccc1C(F)(F)F)c1ccccc1 (stereo unspecified)	0	-16	7	-10	-3	-3%	9%
CCC(=O)N1CCc2cc(S(=O)(=O)CCC(=O)Nc3ccc(OC)cc3)ccc21	1	-5	8	8	-3	.	.
CCc1ccccc1NC(=O)Cn1nc(CC)n2c(cc3sccc32)c1=O	-1	.	-7	.	.	.	.
CCOc1ccc(Br)cc1S(=O)(=O)NC1CC(C)(C)NC(C)(C)C1	28	-6	-15	16	-4	-10%	-4%
Cc1cccc(C(=O)NC(=S)NNC(=O)Cc2ccccc2)c1	37*	18	-3	7	-7	-9%	-9%
Cc1ccc(N2CCN(CC(O)COc3ccc([N+](=O)[O-])cc3)CC2)cc1 (stereo unspecified)	0	-9	-14	10	3	.	.
Cc1cccc2sc(NNC(=O)C3COc4ccccc4O3)nc12 (stereo unspecified)	-1	5	-2	10	7	.	.
COc1ccc(/C=N/NC(=O)c2nnn(-c3nonc3N)c2-c2cccc(OC)c2)cc1	5	2	22	34*	2	8%	-1%
COc1ccc(NC(=O)CSCC(=O)Nc2ccc(S(=O)(=O)N3CCOCC3)cc2)cc1	0	0	-4	4	2	1%	4%
O=C(COc1ccccc1[N+](=O)[O-])N(Cc1ccccc1)c1ccccn1	53*	11	-30	21	?	?	?
Cc1ccccc1CN1CCC(n2nccc2NC(=O)c2ccc3c(c2)OCO3)CC1	0	-47	-1	-6	-9	.	.
O=C(CCCn1c(=O)[nH]c2ccsc2c1=O)N1CCN(Cc2ccc3c(c2)OCO3)CC1	.	-19	-6	.	-3	-1%	10%
Cc1nn2c(-c3ccco3)ccnc2c1-c1ccc(Cl)cc1	.	.	-3	.	.	.	.
CC(Oc1ccc(F)cc1)C(=O)Nc1cc(S(=O)(=O)N2CCOCC2)ccc1N1CCCC1 (stereo unspecified)	-1	-34	-5	-9	3	.	.
SMILES	D2 ag-1	D2 PAM-1	D2 PAM-2	D2 antag	D2 ag-2	D3 arrestin ag	D2 ag-3
CCc1ccccc1N(C)C(=O)Nc1cn(CC(C)C)c(=O)c2ccccc12	0	.	7	.	.	.	.
COc1ccccc1N1CCN(CCCCOc2ccc(C)cc2C)CC1	62*	0	-29	82*	10	3%	7%
CCOc1ccc(NC(=O)NCCN2CCN(c3ccccc3F)CC2)cc1	77*	-8	-29	79*	?	?	?
C/C(=N\OC(=O)c1c(-c2ccccc2Cl)noc1C)c1ccncc1	0	-7	-4	3	-4	.	.
Cc1ccc(C(=O)CCC(=O)CCC(=O)O)cc1	.	-2	.	.	-1	.	.
Cc1ccc(CC2SC(N=C(N)N)=NC2=O)cc1 (stereo unspecified)	2	-5	-4	8	-5	.	.
Cc1cc(=O)oc2cc(OCC(=O)N3CCOCC3)c(Cl)cc12	.	-2	.	.	-3	.	.
COc1ccc(CNCC2COc3ccccc3O2)cc1 (stereo unspecified)	63*	-26	-34	140*	-6	15%	9%
CN(C)S(=O)(=O)c1cccc(NC(=S)NNC(=O)c2cc3ccccc3cc2O)c1	72*	-6	-23	56*	-7	-8%	-8%
CCOC(=O)N1CCC(N2CCN(c3ccccc3)CC2)CC1	45*	9	-11	74*	?	?	?
COc1ccccc1NC(=O)NCCCN1CCN(c2cccc(Cl)c2)CC1	49*	-15	-24	63*	-4	3%	10%
COc1ccc(OCC(O)CN2CCN(c3ccccc3)CC2)cc1 (stereo unspecified)	89*	-25	-22	-4	?	?	?
O=C(CCNS(=O)(=O)c1cccc2nonc12)Nc1ccc(F)cc1	0	.	4	.	.	.	.
Cn1cc(S(=O)(=O)N2CCCC2)cc1C(=O)Nc1ccc(C(F)(F)F)cc1	-1	.	15	.	.	.	.
COc1cc2c(-c3ccc4[nH]ccc4c3)c(-c3ccc(C#N)cc3)oc(=O)c2cc1OC	.	2	-19	.	1	.	.
CCOc1cccc(-c2c(C(=O)N/N=C/c3ccncc3)nnn2-c2nonc2N)c1	-1	0	0	-3	4	.	.
COc1ccccc1N1CCN(CCCCOc2cccc3ccccc23)CC1	35*	-42	-19	73*	1	-3%	17%

Assay outcomes: PubChem BioAssay, National Center for Advancing Translational Sciences (NCATS)
